Among the test systems are SK-MEL-2 melanoma; EKVX NSCLC; SN12C renal; UO-31 renal; TK-10 renal; ACHN renal; CAKI-1 renal; A498 renal; CCRF-CEM leukemia; MOLT-4 leukemia; SR leukemia; OVCAR-8 ovarian; OVCAR-5 ovarian; OVCAR-4 ovarian; SK-OV-3 ovarian; IGROV1 ovarian; OVCAR-3 ovarian; HS 578T breast; NCI/ADR-RES ovarian.
What all share (experiment): NCI-60 one-dose screen, 48 h (100 = growth as untreated, 0 = no growth, -100 = all killed)
Common to all, as to conditions: 10 µM unless noted

This is part of a sample that, as a whole, favours compounds with a hit. Of some 83,000 tested, about 20% had one in any assay.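 Each cell line was grown in a 96-well plate and treated with one concentration of compound for 48 hours. Values below 10 were considered active.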 A number with no mark means an inactive call. Activity calls are given as the source filed them.

With `COc1cccc2c(=O)c3c(sc12)c(N1CCNCC1)nc1ccccc13`, the growth in the test on SK-MEL-2 melanoma is 112%; in the test with EKVX NSCLC, 95.6%; with SN12C renal, 64.3%; in the test on UO-31 renal it was 47.2%; in the test with TK-10 renal, 90.7%; in the test on ACHN renal, 53.1%. Moreover, the growth in the test with CAKI-1 renal is 45.8%; with A498 renal it was 61.8%; with CCRF-CEM leukemia it was 13.8%; in the test on MOLT-4 leukemia, -13.3% (active); with SR leukemia, -33.9% (active); in the test on OVCAR-8 ovarian it was 53.2%. Moreover, the growth in the test with OVCAR-5 ovarian was 94.9%; in the test with OVCAR-4 ovarian it was -41.4% (active); with SK-OV-3 ovarian, 83%; in the test on IGROV1 ovarian, 63.3%; in the test on OVCAR-3 ovarian it was -43.8% (active); with HS 578T breast, 89.5%. For the same compound, the growth in the test on NCI/ADR-RES ovarian was 73.2%.
Take `O=c1c2cc(F)ccc2sc2c(NCCCNCCO)nc3ccccc3c12`: the growth with SK-MEL-2 melanoma was 90.9%; in the test on EKVX NSCLC, 51.9%; in the test with SN12C renal, 46.9%; with UO-31 renal, 10.9%; with TK-10 renal, 41%; in the test on ACHN renal, 8.85% (active). In addition, the growth in the test with CAKI-1 renal is -9.01% (active); in the test on A498 renal, 2.69% (active); in the test with CCRF-CEM leukemia, 6.27% (active); with MOLT-4 leukemia, -31.6% (active); in the test with SR leukemia, -45.1% (active); in the test on OVCAR-8 ovarian, 26%. For the same compound, the growth is 63.4% with OVCAR-5 ovarian; 33.3% in the test on OVCAR-4 ovarian; 79.7% in the test with SK-OV-3 ovarian; 22.4% in the test on IGROV1 ovarian; -14.6% (active) with OVCAR-3 ovarian; 34.5% in the test on HS 578T breast. In the test with NCI/ADR-RES ovarian, the growth is 32.4%.
Turning to `NCCOc1ncccc1/C=C1\c2ccccc2-c2ccc(C(F)F)cc21`, the growth in the test on SK-MEL-2 melanoma was 115%; in the test on EKVX NSCLC, 79.7%; with SN12C renal, 16.8%; with UO-31 renal, 31.1%; with TK-10 renal, 86.6%; with ACHN renal, 4.83% (active). For the same compound, the growth in the test with CAKI-1 renal was 35.5%; in the test with A498 renal, 47.5%; in the test with CCRF-CEM leukemia, 6.32% (active); in the test with MOLT-4 leukemia it was 2.92% (active); in the test with SR leukemia it was 2.72% (active); with OVCAR-8 ovarian, 56.4%. For the same compound, the growth is 69.6% in the test with OVCAR-5 ovarian; 83.9% in the test on OVCAR-4 ovarian; 64.3% with SK-OV-3 ovarian; 32.5% with IGROV1 ovarian; 76.2% in the test on OVCAR-3 ovarian; 53.4% with HS 578T breast. Besides, the growth with NCI/ADR-RES ovarian is 57.4%.
In the case of `O=c1c2cc(F)ccc2sc2c(N3CCNCC3)nc3ccccc3c12`, the growth is 103% with SK-MEL-2 melanoma; 72.5% in the test on EKVX NSCLC; 61.7% in the test on SN12C renal; 28.8% with UO-31 renal; 58.8% with TK-10 renal; 7.74% (active) in the test on ACHN renal. The growth in the test on CAKI-1 renal is -48.4% (active); in the test with A498 renal, 30.3%; in the test on CCRF-CEM leukemia it was -27.5% (active); in the test with MOLT-4 leukemia it was -33.5% (active); with SR leukemia, -56.3% (active); in the test with OVCAR-8 ovarian it was 11%. Besides, the growth with OVCAR-5 ovarian was 73.1%; in the test on OVCAR-4 ovarian, -22.2% (active); in the test on SK-OV-3 ovarian it was 84.4%; in the test with IGROV1 ovarian it was 48%; in the test with OVCAR-3 ovarian, -79.6% (active); in the test with HS 578T breast, 46.3%. In addition, in the test with NCI/ADR-RES ovarian, the growth was 18.7%.
`O=C(N/N=C/[C@H](O)[C@H](O)[C@H](O)CO)c1ccc(NC(=O)c2cccnc2)cc1`: the growth was 118% in the test on SK-MEL-2 melanoma; 105% in the test with EKVX NSCLC; 94.5% with SN12C renal; 83.7% in the test on UO-31 renal; 104% in the test on TK-10 renal; 109% with ACHN renal. In addition, the growth was 94.1% with CAKI-1 renal; 99.3% in the test with A498 renal; 99.2% in the test with CCRF-CEM leukemia; 109% with MOLT-4 leukemia; 99.9% with SR leukemia; 102% with OVCAR-8 ovarian. Further, the growth with OVCAR-5 ovarian is 102%; with OVCAR-4 ovarian, 110%; in the test with SK-OV-3 ovarian, 110%; in the test with IGROV1 ovarian, 107%; in the test with OVCAR-3 ovarian, 118%; with HS 578T breast, 98.4%. In addition, the growth in the test on NCI/ADR-RES ovarian is 109%.
As for `CCCCn1c(-c2ccc(C(=O)O/N=C(\N)c3ccc(OC)cc3)cc2)nc(-c2ccccc2)c1-c1ccccc1`, the growth in the test on SK-MEL-2 melanoma was 52.6%; in the test on EKVX NSCLC, -79.2% (active); in the test with SN12C renal, -62.7% (active); with UO-31 renal, -93.7% (active); in the test with TK-10 renal it was -78.8% (active); in the test with ACHN renal, -97.9% (active). The growth is -46.3% (active) with CAKI-1 renal; 20.9% in the test with A498 renal; -48.7% (active) in the test on CCRF-CEM leukemia; -39.7% (active) in the test on MOLT-4 leukemia; -47.4% (active) in the test with SR leukemia; -16.8% (active) in the test on OVCAR-8 ovarian. The growth in the test with OVCAR-5 ovarian is 24.1%; in the test with OVCAR-4 ovarian, 23.1%; in the test on SK-OV-3 ovarian, 87%; with IGROV1 ovarian, -70.2% (active); in the test on OVCAR-3 ovarian, -6.99% (active); in the test with HS 578T breast it was -8.31% (active). Further, in the test on NCI/ADR-RES ovarian, the growth was -39.5% (active).
Consider `CCOC(=O)C1=C(N)Oc2c(sc3c(CC)cccc23)C1c1ccc(F)cc1` (configuration not stated), for which the growth in the test with SK-MEL-2 melanoma is 52.1%; in the test with EKVX NSCLC it was 64.1%; with SN12C renal, 49.1%; in the test on UO-31 renal it was 36.2%; in the test on TK-10 renal, 99.1%; in the test on ACHN renal, 34.1%. The growth is 4.96% (active) with CAKI-1 renal; -3.69% (active) with A498 renal; 27.6% in the test with CCRF-CEM leukemia; 64.2% with MOLT-4 leukemia; 27.2% in the test with SR leukemia; 45.2% in the test on OVCAR-8 ovarian. Besides, the growth was 56.2% in the test with OVCAR-5 ovarian; 58.7% in the test on OVCAR-4 ovarian; 50.6% in the test with SK-OV-3 ovarian; 29.3% in the test with IGROV1 ovarian; -6.19% (active) in the test with OVCAR-3 ovarian; 23.9% in the test on HS 578T breast. Further, the growth in the test on NCI/ADR-RES ovarian was 32.2%.
In the case of `O=C(Nc1ccc(Cl)cc1F)c1ccccc1O`, the growth is 2.56% (active) in the test on SK-MEL-2 melanoma; 66.2% with EKVX NSCLC; 13.7% in the test with SN12C renal; 9.45% (active) in the test with UO-31 renal; 56.6% with TK-10 renal; 34.2% in the test on ACHN renal. The growth is 35.8% with CAKI-1 renal; -21.8% (active) in the test on A498 renal; 53.2% with CCRF-CEM leukemia; 29.7% with MOLT-4 leukemia; 15.8% in the test with SR leukemia; 44.8% with OVCAR-8 ovarian. Moreover, the growth is 71.1% in the test with OVCAR-5 ovarian; 54.6% in the test on OVCAR-4 ovarian; 42.3% in the test on SK-OV-3 ovarian; 20.5% with IGROV1 ovarian; 30.9% with OVCAR-3 ovarian; 41.6% with HS 578T breast. Besides, the growth with NCI/ADR-RES ovarian is 34.5%.

These data come from PubChem BioAssay (NCI).
